The list is not random: actives were taken first. Their share in the collection is about 2.2%.
TMEM16A act: mouse TMEM16A channel activation, primary screen; hit rate 0.3% among 340,000; B-score at 10 µM; AID 623877; HEK293 TMEM16A/YFP-H148Q/I152L, iodide quench fluorescence; active compounds read low; Q8BHY3;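 active = fluorescence-ratio B-score plate-corrected deviation score at least 3 library SD below zero, with starting fluorescence score within 5 deviations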;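 also: channel opened by trigger with iodide after compound preincubation; score built on the fluorescence ratio of max minus min over baseline; more negative score means more quench and so TMEM16A activation or potentiation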
Target sequence (Q8BHY3 whole entry, looked up): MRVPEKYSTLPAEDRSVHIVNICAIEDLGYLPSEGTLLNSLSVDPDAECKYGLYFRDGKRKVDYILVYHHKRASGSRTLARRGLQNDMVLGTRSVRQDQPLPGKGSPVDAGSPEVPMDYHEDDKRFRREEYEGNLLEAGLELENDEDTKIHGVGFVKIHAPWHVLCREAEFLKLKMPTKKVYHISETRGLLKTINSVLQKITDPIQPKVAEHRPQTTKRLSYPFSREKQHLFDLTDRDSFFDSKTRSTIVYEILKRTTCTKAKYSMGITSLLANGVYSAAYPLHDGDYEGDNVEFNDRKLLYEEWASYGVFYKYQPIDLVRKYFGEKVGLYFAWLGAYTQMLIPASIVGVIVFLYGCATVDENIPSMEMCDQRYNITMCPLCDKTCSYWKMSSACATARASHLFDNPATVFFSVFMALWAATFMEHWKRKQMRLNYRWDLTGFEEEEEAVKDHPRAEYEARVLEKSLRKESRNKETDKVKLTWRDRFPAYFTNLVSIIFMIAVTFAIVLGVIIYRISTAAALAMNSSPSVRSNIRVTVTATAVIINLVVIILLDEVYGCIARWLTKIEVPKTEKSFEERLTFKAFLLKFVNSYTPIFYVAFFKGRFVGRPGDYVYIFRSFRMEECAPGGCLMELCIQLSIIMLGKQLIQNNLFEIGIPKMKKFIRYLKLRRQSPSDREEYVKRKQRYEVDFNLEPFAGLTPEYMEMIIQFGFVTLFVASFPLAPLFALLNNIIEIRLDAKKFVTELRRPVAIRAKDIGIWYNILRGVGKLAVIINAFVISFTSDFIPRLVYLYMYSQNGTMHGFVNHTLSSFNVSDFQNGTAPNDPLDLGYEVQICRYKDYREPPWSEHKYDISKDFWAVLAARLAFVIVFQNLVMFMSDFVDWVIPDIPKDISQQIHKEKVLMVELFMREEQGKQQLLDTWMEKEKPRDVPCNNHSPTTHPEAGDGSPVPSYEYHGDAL
TLR4 MyD88 comp: TLR4-MyD88 interaction inhibition in cells | inhibition, % at 8.4 µM | AID 861 | hit rate 0.18% among 200,000 | O00206+Q99836 | HeLa CL3-4 TLR4/MyD88 BLA complementation, FRET ratio; in the data active = inhibition above about 25%;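 also: 0% = vehicle and 100% = reference inhibitor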
ANO1 block: blocks the mouse calcium-activated chloride channel TMEM16A | normalized B-score (activity score, 25-100; higher = stronger inhibition) at 10 µM | hit rate 1.2% among 310,000 | HEK293 TMEM16A/YFP iodide influx fluorescence, ionomycin;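 active = ratio plate-corrected score three or more library SD toward inhibition, starting fluorescence score within five deviations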;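 also: score derived from kinetic fluorescence span divided by baseline fluorescence per well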
GRK2 inh: inhibitors of human GRK2 displacing RNA aptamer | hit rate 0.59% among 330,000 | bead flow cytometry, FAM-aptamer displacement from GRK2 | AID 488847 | P25098 | inhibition of aptamer binding, % at 10 µM;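 active = inhibition of aptamer binding above 40%, roughly 3 SD of noise, on plates passing a quality check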;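 also: median bead fluorescence of bound FAM aptamer so fluorescent compounds give negative values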
NOD2-RIPK2 inh: inhibitors of human NOD2-RIPK2 interaction; CHO BLA complementation NOD2-RIPK2, CCF4 ratio; inhibition, % at 4.98 µM; hit rate 0.38% among 360,000; AID 624267; in the data active = inhibition above about 21%;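 also: 0% = vehicle only and 100% = reference blocker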
TLR9-MyD88 inh: inhibitors of human TLR9-MyD88 binding | Q9NR96+Q99836 | CHO BLA complementation TLR9-MyD88, CCF4 FRET ratio | inhibition, % at 4.98 µM | hit rate 0.21% among 340,000 | AID 504734;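 active = inhibition above the mean over all tested compounds plus 3 SD, cut at about 21% in these data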;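 also: 0% = DMSO only wells and 100% = clavulanate BLA inhibitor control wells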
Active calls of the source: *; ! = repeats disagree.

How did COc1ccccc1-c1nnc2sc(-c3cc4ccccc4o3)nn12 do in these assays?
TMEM16A act: inactive; TLR4 MyD88 comp: 3.2; ANO1 block: 100*; GRK2 inh: 3.0; NOD2-RIPK2 inh: 4.6; TLR9-MyD88 inh: -0.2

How did CN1C(=O)/C(=C/c2ccccc2Cl)Sc2ccc(C(=O)N3CCCC3)cc21 do in these assays?
TMEM16A act: inactive; ANO1 block: 100*; GRK2 inh: 2.0; NOD2-RIPK2 inh: 4.2; TLR9-MyD88 inh: 4.8

Results for O=S(=O)(NCC1(N2CCOCC2)CCCCC1)c1ccccc1Cl ?
TMEM16A act: inactive; ANO1 block: inactive; GRK2 inh: 0.0; NOD2-RIPK2 inh: 10.1; TLR9-MyD88 inh: -5.5

What do the screens show for `COc1ccc(C2C=C(c3ccc(Cl)cc3)Nc3nc(NC(C)=O)nn32)cc1` (stereo unspecified)?
TLR4 MyD88 comp: 21.9; ANO1 block: inactive; GRK2 inh: 0.0

Results for O=C1CCCN1CCCN=c1c([N+](=O)[O-])nn(-c2ccc(Cl)cc2)n1O ?
TMEM16A act: -41.6*; TLR4 MyD88 comp: -7.7; NOD2-RIPK2 inh: 0.7; TLR9-MyD88 inh: 0.4

How did CCCC(=O)OCCNc1cc(SCc2ccco2)c2nonc2c1[N+](=O)[O-] do in these assays?
TMEM16A act: inactive; TLR4 MyD88 comp: 1.2; ANO1 block: inactive; GRK2 inh: 8.0; NOD2-RIPK2 inh: 0.6; TLR9-MyD88 inh: 6.0

How did Cc1ccc(-c2noc(CCC(=O)N3CCN(c4cccc(C(F)(F)F)c4)CC3)n2)cc1 do in these assays?
TMEM16A act: inactive; TLR4 MyD88 comp: 3.4; ANO1 block: 25*; GRK2 inh: 5.0; NOD2-RIPK2 inh: -3.3; TLR9-MyD88 inh: 0.0

What do the screens show for `Cn1nc2c3cc(F)ccc3n(Cc3ccc(F)cc3)cc-2c1=O`?
TMEM16A act: inactive; ANO1 block: inactive; GRK2 inh: 0.0; NOD2-RIPK2 inh: -5.7; TLR9-MyD88 inh: 9.0

What do the screens show for `CCOC(=O)c1c(C)oc2cc(Br)c(OC(C)C(=O)OCC)cc12` (stereo unspecified)?
TMEM16A act: inactive; TLR4 MyD88 comp: 11.0; ANO1 block: 25*; GRK2 inh: 2.0; NOD2-RIPK2 inh: -8.4; TLR9-MyD88 inh: -0.8

What do the screens show for `Cc1c(-c2ccccc2)oc2c(C(=O)N3CCN(c4ccccc4F)CC3)cccc2c1=O`?
TMEM16A act: inactive; TLR4 MyD88 comp: 2.6; ANO1 block: inactive; GRK2 inh: 1.0; NOD2-RIPK2 inh: 4.1; TLR9-MyD88 inh: -4.7

Results for COc1ccc(NC(=O)c2cc(C3CCCCN3S(=O)(=O)c3ccc(F)cc3F)on2)c(C)c1 (stereo unspecified) ?
NOD2-RIPK2 inh: -4.3

How did CCOC(=O)CC/C(C)=N\N=C1\SC(CC(=O)O)C(=O)N1c1ccccc1 (stereo unspecified) do in these assays?
TMEM16A act: inactive; ANO1 block: inactive; GRK2 inh: 0.0; NOD2-RIPK2 inh: -8.4; TLR9-MyD88 inh: -7.5

Results for CCNC(=S)N1CCC(Cc2ccccc2)CC1 ?
TMEM16A act: -4.77*; ANO1 block: inactive; GRK2 inh: 1.0; NOD2-RIPK2 inh: -15.3; TLR9-MyD88 inh: 3.2

How did CN1CCN(C2=CC3=CC(=C(C#N)C#N)CCC3CC2)CC1 (stereo unspecified) do in these assays?
TMEM16A act: -40.8*; TLR4 MyD88 comp: -2.4; NOD2-RIPK2 inh: 3.5; TLR9-MyD88 inh: 2.8

Results for C=CCn1c(C)cc(-c2csc(NCC)n2)c1C ?
TMEM16A act: -5.38*; TLR4 MyD88 comp: 11.3; ANO1 block: inactive; GRK2 inh: 23.0; NOD2-RIPK2 inh: 0.8; TLR9-MyD88 inh: -0.2

What do the screens show for `COc1cc(-c2coc3c(C(=O)NCc4ccc(C(F)(F)F)cc4)cccc23)ccc1O`?
NOD2-RIPK2 inh: -1.4

How did COc1cc(/C=C2/SC(=S)N(c3c(C)n(C)n(-c4ccccc4)c3=O)C2=O)ccc1O do in these assays?
TMEM16A act: -8.09*; TLR4 MyD88 comp: -5.1; ANO1 block: inactive; GRK2 inh: 3.0; NOD2-RIPK2 inh: 0.6; TLR9-MyD88 inh: -7.4

How did Cc1ccc(S(=O)(=O)N2CC3=C(C2)C2CC2(C)C3)cc1 (stereo unspecified) do in these assays?
NOD2-RIPK2 inh: -12.5

How did O=C(NCc1ccc(F)cc1)c1cc(C2CCCCN2C(=O)CCc2ccccc2)on1 (stereo unspecified) do in these assays?
NOD2-RIPK2 inh: 8.0

How did C=CCN1C(=O)S/C(=C/c2ccc(Sc3nc4ccccc4[nH]3)o2)C1=O do in these assays?
TMEM16A act: inactive; TLR4 MyD88 comp: -6.4; ANO1 block: 100*; GRK2 inh: 0.0; NOD2-RIPK2 inh: -1.2; TLR9-MyD88 inh: -2.8

Results for CCCCCCCCN1C(=O)[C@H](CC(=O)NCc2cccc(C(F)(F)F)c2)C[C@@]2(C(=O)OCC)CCCC=C12 ?
NOD2-RIPK2 inh: 1.6

Results for Cc1ccc(CNC(=O)CCSCc2ccccc2C)cc1 ?
TMEM16A act: inactive; ANO1 block: inactive; GRK2 inh: 29.0; NOD2-RIPK2 inh: 11.2; TLR9-MyD88 inh: 7.0

What do the screens show for `COc1cc(CCC(=O)Nc2ncc(C)s2)cc(OC)c1OC`?
TMEM16A act: inactive; ANO1 block: inactive; GRK2 inh: 0.0; NOD2-RIPK2 inh: -5.8; TLR9-MyD88 inh: 5.2

What do the screens show for `Cc1cnc(C(=O)OCC(=O)Nc2cc(-c3ccccc3)nn2-c2ccccc2)cn1`?
TMEM16A act: inactive; ANO1 block: inactive; GRK2 inh: 0.0; NOD2-RIPK2 inh: 5.6; TLR9-MyD88 inh: 1.6

How did O=C(NCCN1CCN(c2ccccc2F)CC1)C1CCCN(S(=O)(=O)c2cnc[nH]2)C1 (stereo unspecified) do in these assays?
TMEM16A act: -17.8*; TLR4 MyD88 comp: 2.4; ANO1 block: inactive; GRK2 inh: 1.0; NOD2-RIPK2 inh: -1.5; TLR9-MyD88 inh: -7.3

How did O=C(O)c1cc(N/N=C/c2ccc(-c3ccccc3)cc2)ccc1Cl do in these assays?
TMEM16A act: inactive; ANO1 block: inactive; GRK2 inh: 43.0*; NOD2-RIPK2 inh: -5.7; TLR9-MyD88 inh: 6.4

What do the screens show for `CC(C)C1O/C(=N/C(=O)Nc2ccc(Cl)c(Cl)c2)NC1=O` (stereo unspecified)?
TMEM16A act: inactive; TLR4 MyD88 comp: -6.0; ANO1 block: 100*; GRK2 inh: 9.0; NOD2-RIPK2 inh: -1.0; TLR9-MyD88 inh: -10.4

Results for O=C(NC1CC1)C(=O)c1c(-c2ccccc2)[nH]c2ccccc12 ?
TMEM16A act: -7.55*; TLR4 MyD88 comp: 2.3; ANO1 block: inactive; GRK2 inh: 1.0; NOD2-RIPK2 inh: -9.0; TLR9-MyD88 inh: -3.9
